# Bioassay records (PubChem)
# PfHsp40 yeast: rescue of yeast from PfHsp40 toxicity, primary screen, S. cerevisiae, ATP luminescence. S. cerevisiae expressing PfHsp40, growth rescue. growth rescue, % at 12.5 µM. actives 0.68% (n = 340,000); in the data active means growth rescue above about 28%, passing the limit was not always enough;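 further: yeast W303a lacking pdr1 and pdr3 grown in galactose medium; growth measured after three days at 30 °C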
# BJeLR lethal: MLPCN primary cell-based screen for lethality selective to Ras in HRASV12 cells. actives 0.17% (n = 300,000). AID 1554, 2009. inhibition, % (no concentration beside the values). BJeLR (HRASV12) viability, CellTiter-Glo ATP luminescence, 48 h; in the data active means inhibition above about 50%
# Mtb FBA inh: Mtb FBA enzyme inhibitors, primary screen, biochemical, fluorescence, strain H37Rv. Fructose-bisphosphate aldolase (Mycobacterium tuberculosis (strain ATCC 25618 / H37Rv)), …. purified M. tuberculosis FBA, fluorescence read-out. inhibition, % at 1 µM. actives 2.3% (n = 360,000). AID 588726, 2011; in the data active means inhibition above about 27%;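 further: 0% = vehicle and 100% = reference inhibitor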
# Target sequence (P9WQA3 whole entry, looked up): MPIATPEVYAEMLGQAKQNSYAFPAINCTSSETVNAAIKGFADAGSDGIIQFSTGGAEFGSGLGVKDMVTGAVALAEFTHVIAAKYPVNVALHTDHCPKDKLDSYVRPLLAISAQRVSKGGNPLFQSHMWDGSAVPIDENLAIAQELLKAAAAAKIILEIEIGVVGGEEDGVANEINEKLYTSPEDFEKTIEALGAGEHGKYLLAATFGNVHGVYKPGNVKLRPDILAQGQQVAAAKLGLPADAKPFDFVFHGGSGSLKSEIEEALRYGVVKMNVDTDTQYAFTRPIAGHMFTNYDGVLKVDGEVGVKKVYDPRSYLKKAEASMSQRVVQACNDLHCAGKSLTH
# PrPC TRFRET: inhibitors of human cell surface prion protein PrPC, primary screen, cell-based, TR-FRET; Major prion protein (Homo sapiens), P04156; TR-FRET read-out; inhibition, % at 13.8 µM; actives 0.43% (n = 370,000); AID 720596, 2013; in the data active means inhibition above about 24%; further: 0% = median of the test wells and 100% = reference compound wells
# GDH-TPI counter: GDH-TPI coupling enzyme inhibitors, primary screen, artefact control for M. tuberculosis FBA inhibitor project, biochemical, absorbance, full deck | GDH-TPI coupled enzyme counterscreen, NADH absorbance | inhibition, % at 4.8 µM | actives 1.2% (n = 360,000); in the data active means inhibition above about 30%;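 further: 0% = DMSO wells and 100% = wells lacking the enzyme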
# PrP UTR inh: inhibition of PrP 5' UTR reporter expression | cell-based PrP 5' UTR mRNA reporter, plate reader | inhibition, % (test concentration not listed) | actives 0.35% (n = 340,000) | AID 488862, 2010; in the data active means inhibition above about 52%; further: 0 = median of the neutral control wells
# Starred values were filed as active, the others as inactive; x = no result given; + = active, no number. A selection: hits, their analogues and other compounds. The true share with any hit is near 4.5%.
SMILES,PfHsp40 yeast,BJeLR lethal,Mtb FBA inh,PrPC TRFRET,GDH-TPI counter,PrP UTR inh
COc1cc2c(c(OC)c1OC)-c1ccc(O)cc1[C@@H](NC(C)=O)CC2,-0.4,31.8,3.7,9.5,9.2,68.0*
COc1cccc(/C=N/NC(=O)Cn2ccnc2C)c1,-1.0,-8.2,2.9,4.8,0.7,-26.6
Cc1ccc(/C=C(/C#N)C(=O)NC(C)c2ccccc2)o1 (centres undefined),-1.7,-1.4,-1.5,0.3,23.3,4.7
O=C(Cc1ccc([N+](=O)[O-])cc1)c1c(O)cc(O)cc1O,0.2,1.3,-1.3,2.4,35.1*,-14.9
CC(C)(C)C(c1nc2ccccc2[nH]1)n1c(-c2cccc(S(C)(=O)=O)c2)nc2ccccc21 (centres undefined),x,x,x,6.7,x,x
Cc1noc(/C=C/N(C)C)c1S(=O)(=O)N1CCCC(C(=O)N2CCCCC2)C1 (centres undefined),-0.7,-6.2,-2.5,-9.3,24.6,-10.1
Cc1ccc(C23CC4CC(CC(C(N)=O)(C4)C2)C3)cc1,-0.4,2.4,-0.2,-0.2,10.3,-54.0
Cc1noc(/C=C/N(C)C)c1S(=O)(=O)N1CCCC(C(=O)NCc2ccc(Cl)cc2)C1 (centres undefined),-0.6,x,-2.8,-7.6,56.0*,-28.3
CSc1nnc(NC(=O)c2ccc3c(c2)OCO3)s1,1.6,9.5,0.1,-2.2,8.9,62.6*
CCc1ccc(N=C2NC(=O)/C(=C/c3ccc(OCC(=O)O)cc3)S2)cc1,-1.1,-4.3,-1.6,-7.2,40.1*,-15.1
Cc1nc2c(ccc3nc(NC(=O)Cc4ccccc4)sc32)s1,29.3*,3.5,-1.2,11.0,5.6,-18.8
COC(=O)C1CN(Cc2ccc(OC)cc2)CCS(=O)(=O)N1Cc1ccc(C)cc1 (centres undefined),x,x,x,4.9,x,x
Cc1cc(C)nc(SCc2ccc(C(=O)N/N=C/c3ccc(C(=O)O)cc3)cc2)n1,-0.2,2.7,1.6,-7.4,12.5,-6.7
Cc1no[n+]([O-])c1COc1ccc(/C=C2\NC(=S)NC2=O)cc1,0.5,8.2,2.7,-1.9,39.2*,-17.2
CCc1ccc(N=C2NC(=O)/C(=C/c3ccc(OCC(=O)O)c(OC)c3)S2)cc1,-0.6,-8.6,-0.8,4.3,19.1,-18.8
COC(=O)C1CN(Cc2cn(Cc3ccccc3)nn2)CCS(=O)(=O)N1Cc1ccc(Cl)cc1 (centres undefined),x,x,x,-1.3,x,x
NC(=N\N=Cc1ccco1)/C(N)=N/N=Cc1ccco1,-0.3,x,-2.4,1.8,58.1*,-19.0
Cc1ccc(NC(=O)C(=O)NCc2ccc(/C=N/NC(=O)c3c(C)nc4ccccn34)o2)cc1,-0.2,-7.1,-2.0,-8.6,42.0*,-11.4
O=c1oc2ccccc2cc1-c1nc2ccccc2o1,0.2,x,+,-6.1,59.5*,-56.7
CC1(C)CC(NC(=O)Nc2ccc([N+](=O)[O-])cc2)CC(C)(C)N1,0.7,9.0,-0.8,-15.4,31.7*,-4.2
CC(C)(C)C(=O)/C(C#N)=C/c1cccs1,-1.0,-0.3,3.0,-0.1,10.4,10.4
O=C(NCc1ccco1)c1cc2ccccc2o1,1.0,9.3,-1.8,-5.1,1.9,-39.0
Cc1ccc(-n2c(O)c(/C=N/NC(=O)C3COc4ccccc4O3)c3ccccc3c2=O)cc1 (centres undefined),205.0*,7.7,15.3,2.3,4.9,-36.2
N#CCOc1ccccc1CNC[C@H]1O[C@@H](n2cnc3c(=O)[nH]c(N)nc32)[C@H](O)[C@@H]1O,x,x,3.1,-4.8,x,x
CCN(CC)S(=O)(=O)c1ccc(=O)[nH]c1,-1.6,2.8,4.5,8.0,-1.3,-5.9
SMILES,PfHsp40 yeast,BJeLR lethal,Mtb FBA inh,PrPC TRFRET,GDH-TPI counter,PrP UTR inh
COc1ccc2cc(C(C)=O)c(=O)oc2c1,1.6,-16.0,3.8,-4.0,11.1,-29.4
O=C(Nc1cccc(Cl)c1)O[C@@H]1CC[C@@]23CCCN2C(=O)CCC[C@H]3C1,x,x,x,8.0,x,x
O=c1c2ccccc2nc2n1CCCCC2,0.6,1.3,-14.0,7.4,-7.8,-16.8
Cc1cc(=O)oc2cc(OCC(=O)OCC(=O)Nc3ccc4ccccc4c3)ccc12,4.6,-0.3,25.7,-1.3,11.0,-27.9
Cc1cc(C)c(S(=O)(=O)NC2CC3CCC2C3)c(C)c1 (centres undefined),64.3*,-0.6,5.4,1.2,5.1,-22.7
O=C1CC(N2CCN(c3nc4ccccc4s3)CC2)C(=O)N1Cc1cccs1 (centres undefined),99.2*,-0.8,-0.1,-6.2,10.1,-17.9
C[C@@H]1CN([C@@H](C)CO)C(=O)CCCn2cc(nn2)CO[C@H]1CN(C)C(=O)c1ccc(N2CCN(C)CC2)cc1,x,x,x,-7.0,x,x
O=C(CNC(=O)c1ccco1)Nc1ccc(Cl)cc1,-0.7,4.8,3.5,3.4,5.7,-8.2
O=C(CSc1nc2nc(-c3cccs3)cc(C(F)(F)F)c2c(=O)[nH]1)C(F)(F)F,0.5,-2.2,+,-4.9,14.5,-28.2
O=C(NCCCNc1ccc(C(F)(F)F)cc1[N+](=O)[O-])c1cc(F)c(F)cc1Cl,0.1,-6.5,-4.3,-0.1,-2.8,-9.5
COc1ccc(CC(=O)Nc2ccc(OC)nc2)cc1,-0.6,1.5,5.7,4.9,4.8,-11.1
CCCCCCCCN1C(=O)[C@@H](CC(=O)N2CCCC2)C[C@@]2(C(=O)OC)C1=C[C@H](COCc1ccccc1)O[C@@H]2C,x,x,x,1.0,x,x
CCOc1ccc(CC(=O)Nc2ccc(NC(=O)c3ccco3)cc2)cc1OCC,-0.2,81.6*,-0.8,6.4,3.1,-30.7
Cc1cc(N/N=C/c2ccc(O)cc2)nc(NS(=O)(=O)c2ccccc2)n1,-1.4,1.9,-1.5,-1.1,74.1*,-12.9
Cc1ccc(Cl)cc1NC(=O)Cn1nc(-c2cccs2)ccc1=O,0.5,-1.9,3.2,-14.0,2.3,-62.2
CC(C)(C)c1cc(NCc2ccccn2)n2ncc(-c3ccccc3)c2n1,51.5*,-11.1,21.3,4.5,1.5,-37.6
CCCC[C@H]1C2CC(OC(=O)Nc3cccc(Br)c3)C(C2)[C@H]2CCCCN21 (some centres undefined),x,x,x,6.0,x,x
CC[C@]12c3[nH]c4cc(CCC(=O)N(C)C)ccc4c3CCN1C(=O)[C@@H](CC(=O)NCCc1ccccn1)C[C@@H]2C(=O)N1CCN(C(=O)c2ccco2)CC1,0.1,x,6.4,-5.3,5.2,-7.7
CCOC(=O)N1CCN(CC(=O)Nc2c(C(=O)OC)[nH]c3ccc(Cl)cc23)CC1,0.3,6.7,17.3,1.9,5.0,-8.8
Cc1nc2nc(N)nc(OCc3ccccc3)c2nc1C,x,-3.5,161.2*,-5.7,7.4,x
COc1cccc(CNc2nc3cc(-c4cccc(Cl)c4)sc3c(=O)n2C)c1,x,x,4.0,-2.2,14.6,x
C/C(=N/NC(=O)CN1CCN(Cc2ccccc2Cl)CC1)c1ccco1,-1.1,-3.3,3.0,-6.2,0.0,-14.7
